Measurements reported in PubChem BioAssay AID504332 (National Center for Advancing Translational Sciences (NCATS), 2011).
The campaign covered roughly 350,000 compounds. About 31,000 (8.9%) were called active. Another 15% or so got no clear call; they are omitted. The list comes from a sample in which actives are over-represented; it also holds similar structures and randomly drawn compounds. Unmarked numbers belong to inactive results. Calls come from the whole dose curve; as a rule, active = well fitted inhibition curve with a large enough effect; inconclusive = small, poorly fitted or top-dose-only effect; inactive = no such curve, though single readings can be large or run the other way.

biological target: Histone-lysine N-methyltransferase EHMT2 (Homo sapiens) (UniProt Q96KQ7); assay: qHTS Assay for Inhibitors of Histone Lysine Methyltransferase G9a; details: G9a H3K9 monomethylation, AlphaScreen, 2 h; series mostly up to 59 µM; activity, negative = inhibition: at the top concentration; note: nearly all actives have a fitted effect of over 75% in size
How it was run: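 Quantitative HTS format: methyltransferase activity on a biotin-tagged H3K9 peptide is measured by AlphaScreen, using a rabbit anti-monomethyl-H3K9 antibody with streptavidin donor and anti-IgG acceptor beads. Final levels are 20 nM enzyme, 500 nM peptide, 20 uM SAM; 2 h RT.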
% is set by controls: 0 for no effect and ±100 for the full control effect; potency is the fitted concentration of half-maximal effect.

Histone-lysine N-methyltransferase EHMT2 (Homo sapiens), sequence (Q96KQ7 913-1193 limits assumed): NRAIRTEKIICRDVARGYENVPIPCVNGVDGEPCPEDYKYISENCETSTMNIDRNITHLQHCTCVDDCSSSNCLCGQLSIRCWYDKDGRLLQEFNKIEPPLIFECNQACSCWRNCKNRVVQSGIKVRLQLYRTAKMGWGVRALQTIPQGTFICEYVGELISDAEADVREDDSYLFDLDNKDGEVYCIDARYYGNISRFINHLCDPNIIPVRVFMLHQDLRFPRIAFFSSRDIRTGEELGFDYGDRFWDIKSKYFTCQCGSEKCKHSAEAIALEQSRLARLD

| Compound | activity, negative = inhibition | Potency |
| --- | --- | --- |
| COc1ccc(CCNC(=O)CCCn2c(=O)c3ccccc3n(Cc3ccc(F)cc3Cl)c2=O)cc1OC | 34.5% |  |
| CCC(=O)Nc1nc(C)c(C(=O)Nc2cccc(Cl)c2)s1 | 21.5% |  |
| Cc1nc(-c2ccc(F)cc2)c(CC(=O)N(C)CC(=O)Nc2c(C)cccc2C)s1 | -12% [at 102 µM] |  |
| O=C(CCN1c2ccccc2Sc2ccccc21)Nc1ccccc1 |  | 50.1 µM (active) |
| O=C(CN1CCN(c2ccccc2F)CC1)c1ccc2c(c1)OCO2 |  | 20 µM (active) |
| Cc1cccc(C(=O)NCc2nnc(SC(C)C(=O)Nc3nnc(C)s3)n2C)c1 (stereo not drawn) | -30.1% [at 102 µM] |  |
| COc1ccc(/C=N/NS(=O)(=O)c2ccc(NC(C)=O)cc2)cc1 | 0.351% [at 102 µM] |  |
| Cc1nnc2sc(-c3ccco3)nn12 | -30.4% |  |
| COC(=O)c1ccc(CNC(=O)c2ccc3oc(C(C)C)nc3c2)cc1 | 29.5% [at 102 µM] |  |
| CCOC(=O)N1CCN(C(=O)COc2ccc3oc4c(c3c2)CCCC4)CC1 | 14.4% [at 2.33 µM] |  |
| Cc1ccccc1CNC(=O)C(=O)NCC(c1cccs1)S(=O)(=O)c1cccs1 (stereo not drawn) | 4.09% |  |
| CCc1cccc(-n2nnc(-c3nsc(NC(=O)c4ccc(C)cc4)n3)c2C)c1 | -0.566% |  |
| O=C(OCC(=O)N1CCc2ccccc21)C1CCCN1S(=O)(=O)c1ccc(Cl)cc1 (stereo not drawn) | 0.8% [at 2.33 µM] |  |
| O=C(Cn1c(=O)nc(-c2ccccc2)c2cc(Cl)ccc21)NCc1ccc(Cl)cc1 | -4.4% |  |
| COc1cc2ccccc2cc1C(=O)Nc1ccncc1 | 1.4% [at 102 µM] |  |
| CC(=O)Nc1ccc(S(=O)(=O)N2CCCC2C(=O)O)cc1 (stereo not drawn) | 20.3% |  |
| Cc1cccc(C2c3[nH]c4ccccc4c3CCN2C(=O)c2cc(-c3cccn3C)n[nH]2)n1 (stereo not drawn) |  | 28.2 µM (active) |
| C=CCn1c(-c2sc(-c3ccccc3)nc2C)n[nH]c1=S |  | 3.16 µM (active) |
| CC(=O)Nc1ccc2nc(SCCOc3cc(C)cc(C)c3)sc2c1 | -9.85% |  |
| CCc1cc(-c2n[nH]c(=S)n2CC(C)C)cs1 |  | 1.78 µM (active) |
| COc1ccc(-c2nnc(SC(C)C(=O)NC3CC3)o2)cc1 (stereo not drawn) | 3.83% [at 12.7 µM] |  |
| CCN(CC)CCCNC(=S)N(CCO)Cc1cc2cc3c(cc2[nH]c1=O)OCO3 | -0.221% [at 102 µM] |  |
| Cc1cc(/C=C2/C(=N)N3C(=NC2=O)SN=C3S(C)(=O)=O)c(C)n1-c1ccccc1 |  | 35.5 µM (active) |
| Cc1ccccc1NC(=O)Cn1c(=O)n(CC2CCC(C(=O)NCCc3ccccc3)CC2)c(=O)c2ccccc21 (stereo not drawn) | 6.89% |  |

| Compound | activity, negative = inhibition | Potency |
| --- | --- | --- |
| O=C(Nc1ccn(Cc2ccccc2)n1)c1cccc(F)c1 | -8.84% [at 102 µM] |  |
| Cn1c(=O)c2c(nc(SCC(=O)Nc3ccc(F)cc3)n2Cc2ccc(Cl)cc2)n(C)c1=O | 10.3% |  |
| CC(=O)Nc1ccc(S(=O)(=O)Nc2cc(C)cn(Cc3ccc(C)cc3)c2=O)cc1 |  | 44.7 µM (active) |
| COc1cc(C)cc(CN2CCC(Cc3ccccc3)CC2)c1O | -9.7% [at 2.33 µM] |  |
| O=C(O)c1c(CNCc2cccc(F)c2)c2ccccc2n1Cc1ccccc1 | -2.2% |  |
| COC(=O)c1c(NC(=O)c2ccc(Cl)c(Cl)c2)sc2c1CCCC2 | -44.1% |  |
| CN(C)C(=O)c1nc2ccc(Cl)cn2c1CN1CCN(c2ncccn2)CC1 | 13.2% [at 102 µM] |  |
| Cc1ccc(NC(=S)N(CCN(C)C)Cc2cccs2)cc1C | -39.7% [at 102 µM] |  |
| COc1cc(/C=C2/C(=O)ON=C2C)ccc1OCc1cccc(F)c1 |  | 50.1 µM (active) |
| COc1ccc([C@H]2CC(=O)C=C(c3ccc(CO)cc3)C2)cc1 | 11.2% [at 0.501 µM] |  |
| CC1=C(C(=O)OCc2ccccc2)C(c2ccco2)n2ncnc2N1 (stereo not drawn) | -34% [at 102 µM] |  |
| COC(=O)c1cnc(N2CCN(c3ccccc3OC)CC2)c2ccccc12 | 13.9% |  |
| Cc1ccc(N2CC(c3nnc(Cc4ccccc4Cl)o3)CC2=O)cc1 (stereo not drawn) | -22.7% |  |
| COc1ccc(Cl)cc1NC(=O)c1oc(C)nc1C | 10.9% [at 12.7 µM] |  |
| Cc1cc(O)ccc1-c1cnc2ccccc2n1 |  | 14.1 µM (active) |
| CC1=C(C(=O)OCC2CCCCC2)C(c2c(F)cccc2Cl)CC(=O)N1 (stereo not drawn) | 7.87% |  |
| CCc1cc2c(cc3c(=O)n(CC(=O)N4CCN(c5cc(Cl)ccc5C)CC4)ncn32)s1 | 0.716% |  |
| O=C(CN1CCN(c2ccc(Cl)cc2)CC1)c1ccccc1 |  | 8.91 µM (active) |
| O=C(Nc1ccc(S(=O)(=O)N2CCCCCC2)cc1)c1c(F)cccc1F | -5.59% [at 12.7 µM] |  |
| Cc1ccc(S(=O)(=O)N2CCN(CC(=O)N/N=C/c3ccc(Br)s3)CC2)cc1 | 1.4% [at 102 µM] |  |
| COc1ccc(S(=O)(=O)NC(C)C(=O)Nc2cccc([N+](=O)[O-])c2)cc1 (stereo not drawn) |  | 50.1 µM (active) |
| O=C(NCc1cccc(Cl)c1)C1CCN(c2nnc(N3CCCC3=O)s2)CC1 | 36.7% [at 102 µM] |  |
| Cc1ccc(CNC(=O)CCS(=O)(=O)c2ccc3c(c2)CC(C)N3C(=O)C2CC2)o1 (stereo not drawn) | 17.4% [at 0.0925 µM] |  |
| COc1ccc(C(=O)NC2CCN(C(=O)Nc3ccc(F)cc3)CC2)cc1 | 10.1% [at 102 µM] |  |
